# Results reported in PMC8384837, “Expanding the binding specificity for RNA recognition by a PUF domain”.
# Numbering of substitutions follows the chain as printed.
# Tests used:
# Test in all cases: yeast three-hybrid, YBZ-1, SC-Leu-His + 0.5 mM 3-AT, 4 days
# Conditions in all cases: tags: N-Gal4 AD-HA kept; label: inside an RPR1-promoter hybrid RNA with tandem MS2 sites; ssRNA
# PUM1 PUF domain R5-KFC = PUM1 PUF domain R5-KFC (Homo sapiens, UniProt Q14671 828-1176, C1007K;R1008F;Q1011C)
# Outline: (§1)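 The interaction score is the log change in how often each variant appears, from input to selection. Frequencies came from PCR-amplified, Illumina-sequenced repeat regions of Pumilio-1 PUF domain libraries grown in strain YBZ-1 (LexA–MS2 coat fusion, HIS3 reporter) alongside matching RNA elements. Input plates were SC-Leu and selection plates were SC-Leu-His + 0.5 mM 3-AT, each for four days, and the log2 calculation used a pseudocount of 1 where a variant was absent.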
# PUM1 PUF domain R6-MWR = target: T1, PUM1 PUF domain R6-MWR (Homo sapiens, UniProt Q14671 828-1176, N1043M;Y1044W;Q1047R)
# T1 sequence: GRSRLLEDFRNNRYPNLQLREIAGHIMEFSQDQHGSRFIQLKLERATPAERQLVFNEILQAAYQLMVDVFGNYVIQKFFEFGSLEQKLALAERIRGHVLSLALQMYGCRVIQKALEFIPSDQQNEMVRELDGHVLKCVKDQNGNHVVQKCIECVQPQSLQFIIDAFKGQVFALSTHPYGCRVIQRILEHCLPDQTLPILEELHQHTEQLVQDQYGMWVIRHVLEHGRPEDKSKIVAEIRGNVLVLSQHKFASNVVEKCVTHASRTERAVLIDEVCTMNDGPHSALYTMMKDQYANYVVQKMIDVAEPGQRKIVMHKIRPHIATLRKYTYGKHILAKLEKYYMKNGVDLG
# Outline: as §1
# PUM1 PUF domain R3-DWE = PUM1 PUF domain R3-DWE (Homo sapiens, UniProt Q14671 828-1176, C935D;R936W;Q939E)
# Outline: as §1
# PUM1 PUF domain R5-RRE = PUM1 PUF domain R5-RRE (Homo sapiens, UniProt Q14671 828-1176, C1007R;Q1011E)
# Outline: as §1
# PUM1 PUF domain R5-KFW = PUM1 PUF domain R5-KFW (Homo sapiens, UniProt Q14671 828-1176, C1007K;R1008F;Q1011W)
# Outline: as §1
# PUM1 PUF domain R3-FFG = PUM1 PUF domain R3-FFG (Homo sapiens, UniProt Q14671 828-1176, C935F;R936F;Q939G)
# Outline: as §1
# PUM1 PUF domain R3-LWV = PUM1 PUF domain R3-LWV (Homo sapiens, UniProt Q14671 828-1176, C935L;R936W;Q939V)
# Outline: as §1
# PUM1 PUF domain R6-TWQ = target: T2, PUM1 PUF domain R6-TWQ (Homo sapiens, UniProt Q14671 828-1176, N1043T;Y1044W)
# T2 sequence: T1 sequence with M216T, R220Q
# Outline: as §1
# PUM1 PUF domain R3-RRL = PUM1 PUF domain R3-RRL (Homo sapiens, UniProt Q14671 828-1176, C935R;Q939L)
# Outline: as §1
# PUM1 PUF domain R7-GPK = PUM1 PUF domain R7-GPK (Homo sapiens, UniProt Q14671 828-1176, S1079G;N1080P;E1083K)
# Outline: as §1
# PUM1 PUF domain R5-RRE, sequence (Q14671 828-1176 C1007R/Q1011E): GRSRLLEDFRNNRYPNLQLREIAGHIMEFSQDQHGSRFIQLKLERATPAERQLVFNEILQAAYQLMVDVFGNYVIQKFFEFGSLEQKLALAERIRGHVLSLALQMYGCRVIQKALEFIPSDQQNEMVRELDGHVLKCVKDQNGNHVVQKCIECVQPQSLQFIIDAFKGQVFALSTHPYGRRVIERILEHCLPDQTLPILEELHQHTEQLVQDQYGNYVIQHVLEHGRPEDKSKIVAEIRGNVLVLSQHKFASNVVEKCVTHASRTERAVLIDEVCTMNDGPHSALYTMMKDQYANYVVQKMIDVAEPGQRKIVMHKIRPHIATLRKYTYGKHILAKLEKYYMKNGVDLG
sequence,measurement,setting,value
GGCUAGAACUAGUGGAUCCCCCGGCGCCCGGCGGCUCGAGCCCGGGUAAGUGUAAAUAGUCUGCAUGCCGCCGGGCGCCAUGCCUGCAGGUCGACUCUAGAAAACAUG,binding signal,PUM1 PUF domain R5-KFC,5.41 log2 enrichment (interaction score)
same,binding signal,PUM1 PUF domain R6-MWR,7.74 log2 enrichment (interaction score)
same,binding signal,PUM1 PUF domain R3-DWE,2.3 log2 enrichment (interaction score)
same,binding signal,PUM1 PUF domain R5-RRE,1.27 log2 enrichment (interaction score)
same,binding signal,PUM1 PUF domain R5-KFW,3.83 log2 enrichment (interaction score)
same,binding signal,PUM1 PUF domain R3-FFG,3.38 log2 enrichment (interaction score)
same,binding signal,PUM1 PUF domain R3-LWV,3.07 log2 enrichment (interaction score)
GGCUAGAACUAGUGGAUCCCCCGGCGCCCGGCGGCUCGAGCCCGGGUAAGUGAAAAUAGUCUGCAUGCCGCCGGGCGCCAUGCCUGCAGGUCGACUCUAGAAAACAUG,binding signal,PUM1 PUF domain R6-MWR,3.34 log2 enrichment (interaction score)
same,binding signal,PUM1 PUF domain R6-TWQ,2.43 log2 enrichment (interaction score)
GGCUAGAACUAGUGGAUCCCCCGGCGCCCGGCGGCUCGAGCCCGGGUAAGUGUUAAUAGUCUGCAUGCCGCCGGGCGCCAUGCCUGCAGGUCGACUCUAGAAAACAUG,binding signal,PUM1 PUF domain R5-KFC,5.65 log2 enrichment (interaction score)
same,binding signal,PUM1 PUF domain R5-RRE,5.72 log2 enrichment (interaction score)
GGCUAGAACUAGUGGAUCCCCCGGCGCCCGGCGGCUCGAGCCCGGGUAAGUGUAAUUAGUCUGCAUGCCGCCGGGCGCCAUGCCUGCAGGUCGACUCUAGAAAACAUG,binding signal,PUM1 PUF domain R3-RRL,3.07 log2 enrichment (interaction score)
same,binding signal,PUM1 PUF domain R3-FFG,3.8 log2 enrichment (interaction score)
same,binding signal,PUM1 PUF domain R3-LWV,3.36 log2 enrichment (interaction score)
GGCUAGAACUAGUGGAUCCCCCGGCGCCCGGCGGCUCGAGCCCGGGUAAGUGCAAAUAGUCUGCAUGCCGCCGGGCGCCAUGCCUGCAGGUCGACUCUAGAAAACAUG,binding signal,PUM1 PUF domain R6-MWR,2.97 log2 enrichment (interaction score)
GGCUAGAACUAGUGGAUCCCCCGGCGCCCGGCGGCUCGAGCCCGGGUAAGUGUAAGUAGUCUGCAUGCCGCCGGGCGCCAUGCCUGCAGGUCGACUCUAGAAAACAUG,binding signal,PUM1 PUF domain R3-FFG,7.59 log2 enrichment (interaction score)
same,binding signal,PUM1 PUF domain R3-LWV,4 log2 enrichment (interaction score)
GGCUAGAACUAGUGGAUCCCCCGGCGCCCGGCGGCUCGAGCCCGGGUAAGUGUGAAUAGUCUGCAUGCCGCCGGGCGCCAUGCCUGCAGGUCGACUCUAGAAAACAUG,binding signal,PUM1 PUF domain R5-RRE,2.27 log2 enrichment (interaction score)
GGCUAGAACUAGUGGAUCCCCCGGCGCCCGGCGGCUCGAGCCCGGGUAAGUUUAAAUAGUCUGCAUGCCGCCGGGCGCCAUGCCUGCAGGUCGACUCUAGAAAACAUG,binding signal,PUM1 PUF domain R7-GPK,3.11 log2 enrichment (interaction score)
GGCUAGAACUAGUGGAUCCCCCGGCGCCCGGCGGCUCGAGCCCGGGUAAGUGUCAAUAGUCUGCAUGCCGCCGGGCGCCAUGCCUGCAGGUCGACUCUAGAAAACAUG,binding signal,PUM1 PUF domain R5-KFC,3.89 log2 enrichment (interaction score)
same,binding signal,PUM1 PUF domain R5-RRE,4.96 log2 enrichment (interaction score)
same,binding signal,PUM1 PUF domain R5-KFW,4.73 log2 enrichment (interaction score)
